The campaign covered roughly 69,000 compounds. About 8,600 (12%) showed an effect of 50% or more. What follows is part of a selection rich in strong results, with near analogues and random picks from the rest.

Consider 111 compounds from ChEMBL document CHEMBL4513216, “Probing the Open Global Health Chemical Diversity Library for Multistage-Active Starting Points for Next-Generation Antimalarials” (ACS Infect Dis, 2020).

For the experiment, the system named is Plasmodium berghei. Nature of the experiment: Screen against P. berghei liver stage (PbLuc), transformed with Luciferase, at 10uM. To be noted: tested at 10 uM. The format is functional, HepG2.
For `Cc1ccsc1C(=O)NCc1cccnc1N(C)CCc1ccccn1`, the INHIBITION is on record as 9.91%.

With `CS(=O)(=O)NCc1cn2c(n1)CN(Cc1ccoc1)CC2`, the INHIBITION was -4.02%. As for `COc1ccc2nc(CCNC(=O)c3cc(CC(C)C)no3)[nH]c2c1`, the INHIBITION amounted to 55.5%.

For `Cc1ccc(CNS(=O)(=O)CCCC#N)cc1F`, the INHIBITION came to 58.1%.

With `Cc1cccc(CN2C(=O)CO[C@@H]3CN(Cc4cnn(C)c4)C[C@H]32)c1`, the INHIBITION was determined as 45.2%. As for `CCC(C)C(=O)NS(=O)(=O)c1ccc(C#N)cc1C(F)(F)F` (stereo unspecified), the INHIBITION is 9.54%.

Regarding `COc1ccc(S(=O)(=O)Nc2cnc(N(C)C)nc2)cc1`, the INHIBITION stood at 40.6%.

In the case of `O=C(Nc1ccccc1)C1=NOC2(CCCN(C(=O)N3CCCC3)C2)C1` (stereo unspecified), the INHIBITION is recorded as -8.28%.

For `CNC(=O)C1(c2cnccn2)CCCN1C(=O)c1ccccn1` (stereo unspecified), the INHIBITION is recorded as 42.4%. With `CN(C)C(=O)N1CCN(C(=O)c2ccn3cncc3c2)CC1`, the INHIBITION is listed as 15.1%.

For the compound `COCc1ncn2c1CN(C(=O)Nc1ccccc1)CC2`, the INHIBITION came to -22.1%. Turning to `NC(=O)c1c[nH]nc1NC(=O)c1ccc(Cl)cc1`, the INHIBITION worked out at -6.3%. `Cc1nccn1CCCn1cncc1-c1ccc2c(c1)CCCN2C`: the INHIBITION is 41.5%. The value for `Cc1ccc2oc(C(=O)N3CCCC(n4ccnc4C)C3)cc2n1` (stereo unspecified) was 20.33%; that for `Cc1cnc(N2CC[C@H]3[C@@H]2CCC(=O)N3c2ccccc2)nc1` was 2.7%.

`Cc1cc(N2CCCCC2)nc(N(CCO)CCO)c1C#N`: the INHIBITION stood at 31.8%. Next, `Cc1c(C2CCCN(C(=O)c3cccnc3)C2)n2c(nc1=O)CCC2` (stereo unspecified): -73.1%; `Cc1nn(C)c(C)c1CCNC(C)c1ccc(-n2ccnc2C)cc1` (stereo unspecified): 87.6%; `CCCN1CCC(NC(=O)c2csc(C)c2C)CC1`: 64.4%.

With `COCCN1CCN(C(C)c2nc(C3CC3)no2)CC1` (stereo unspecified), the INHIBITION was found to be 28.6%. Turning to `CCc1nsc(N2CCCN(CC(=O)N(C)C3CC3)CC2)n1`, the INHIBITION was 39.3%. The value for `COC(=O)c1cc(C(=O)N2CCC(C)CC2)n(-c2ccccc2)n1` was 22.265%; that for `CO[C@H]1CCN(Cc2ccoc2)C[C@@H]1Cc1ccccc1` was 41.4%. For the compound `O=C(CCn1cncn1)N1C[C@@H]2CC[C@H]1CN(Cc1cccnc1)C2`, the INHIBITION was 14.3%. Next, `CN(C)c1cc2c(nn1)CCN(C(=O)C1COc3ccccc3C1)C2` (stereo unspecified): 20.2%; `O=C1CCC(=O)c2oc3ccc(Br)cc3c2N1`: 0.207%; `O=C(O)c1c(NC2CCC2)ncc2c1CCN(C1CCOC1)C2` (stereo unspecified): 11.3%. The value for `Cc1cc(C)n(-c2ccc(CNCc3ccc(C)o3)cn2)n1` was 34.75%; that for `COc1ccc(Cl)cc1NC(=O)CN1CCc2nc(NC(C)=O)sc2C1` was 30.2%.

Regarding `Clc1cccc(CNc2cnn(CCN3CCCCC3)c2)c1`, the INHIBITION is reported as 21.2%. The value for `O=C(c1cccc(C2CCNC2)c1)N1CCC(c2ncc[nH]2)CC1` (stereo unspecified) was -6.61%; that for `CCCc1nc(N(C)Cc2ccco2)c2c(n1)c(C)nn2CC` was -6.42%.

As for `CC(C)CCn1c(=O)n(CCn2cccc2)c2cc(C(=O)O)cnc21`, the INHIBITION came to 36.7%. Next, `CCC(CO)N(CC=C(C)C)Cc1ccsc1` (stereo unspecified): 55%. Next, `CN(Cc1ccccc1NCc1cscn1)C(=O)c1cccs1`: 20.6%; `O=S(=O)(C1CC1)N1CC[C@@H]2[C@@H]1CCN2Cc1cccs1`: 33%; `O=C1CCC2(CCCN(c3ncc(F)cn3)CC2)N1CC1CC1` (stereo unspecified): -57.6%. Next, `CC(=O)N1CCC(N[C@@H]2CO[C@H](CNC(=O)c3cccs3)[C@H]2O)CC1`: 60.9%. `Cc1nc2ccccn2c1CC(=O)N[C@@H]1CC[C@@H](N2CCOCC2)[C@@H]1O`: the INHIBITION amounted to 52%. Take `O=C(NCCCNC(=O)c1cccc(O)c1)NCc1ccccc1F`: the INHIBITION is -1.58%.

In the case of `CO[C@@H]1CCN(Cc2nccs2)C[C@@H]1Cc1cccc(C)c1`, the INHIBITION stood at 54.4%. The value for `Cc1cc(C)n(CC(C)NCc2nc(-c3cccnc3)no2)n1` (stereo unspecified) was 45.9%.

As for `CN(C)C1(C(=O)NC2CCC(Oc3ccccc3C#N)CC2)CCC1` (stereo unspecified), the INHIBITION is given as 67.4%. As to `CN(C)c1cc(C(=O)NCCc2nnc(-c3ccco3)[nH]2)ccn1`, the INHIBITION amounted to 17.4%.

For the compound `NC(=O)c1cc(C2CCCN(CCOc3ccc(F)cc3)C2)n[nH]1` (stereo unspecified), the INHIBITION is reported as 27.25%.

`COc1cccc(-n2cc3[nH]c(=O)n(Cc4cccc(F)c4)n3c2=O)c1`: the INHIBITION is reported as 36.3%. The value for `CCCc1noc(C(C)S(=O)(=O)Cc2nc(C3CC3)no2)n1` (stereo unspecified) was 22.2%; that for `CC(C)=CCN1C(=O)[C@@H]2CC[C@H]1CN(c1ncccc1C(N)=O)C2` was 49.7%. Regarding `Cc1ccc(CN(CC(=O)NCC2CCOC2)c2ccc(F)cc2)o1` (stereo unspecified), the INHIBITION worked out at 7.39%.

In the case of `O=S(=O)(NCc1ccccc1)Nc1cccc(Cn2cncn2)c1`, the INHIBITION is given as 47.2%. Turning to `Cc1nn(C)c2nc(N3CCNC(=O)C3Cc3ccccc3)sc12` (stereo unspecified), the INHIBITION is recorded as 32.3%.

Turning to `Cc1nc(NC2(CN3CCCCC3)CCCCC2)c2cnn(C)c2n1`, the INHIBITION is recorded as 40.5%.

Take `CN1CCC(N[C@@H]2CO[C@H](CNC(=O)Nc3ccccc3)[C@H]2O)CC1`: the INHIBITION was 60.1%. As for `CCc1oc(C(=O)N2CCC(N(CC)C(C)=O)C2)cc1CN(CC)CC` (stereo unspecified), the INHIBITION is given as 19.4%.

Turning to `CC(C)C(=O)NC1CC2(CCN(CC(=O)N(C)C)CC2)c2ccccc21` (stereo unspecified), the INHIBITION turned out to be 60.2%.

Consider `COCC1Cn2nnc(-c3cnn(C)c3)c2CN1Cc1ccc(C)s1` (stereo unspecified), for which the INHIBITION turned out to be 11.8%.

On to `CCn1nc2c(cc1=O)CN(Cc1nc(C)c(C)o1)CC2`, for which the INHIBITION is on record as -29.7%. `CN(CCC(=O)N1CCc2sccc2C1)Cc1cc(Br)cs1`: the INHIBITION was 19.2%.

As for `Cc1cc(C)cc(OCCNC(=O)C(C)Sc2nncn2C)c1` (stereo unspecified), the INHIBITION stood at 53.6%. Turning to `O=C(c1ccncc1)N1C[C@@H]2CCN(c3cccnc3)C[C@@H]2C1`, the INHIBITION is 47.4%. Next, `CN(CCCN1CCCCCC1)C(=O)c1ccccc1NCC(=O)O`: 14.9%. As to `O=C(Cc1cccc2ccccc12)N1CCC(Nc2cccnn2)CC1`, the INHIBITION came out at -9.76%. `CCOCc1ccccc1NC(=O)NC1CCN(c2ccccc2)C1` (stereo unspecified): the INHIBITION stood at 36.2%. Next, `O=C(c1ccno1)N1CC[C@@H]2O[C@H](COCCN3CCCC3)CC[C@@H]21`: 4.27%; `CNC(=O)Cn1ccc2ccc(NC(=O)C(C)CSC)cc21` (stereo unspecified): 29.6%.

Turning to `Cc1noc(C(C)N2CCN(c3ncnc4sccc34)CC2)n1` (stereo unspecified), the INHIBITION was determined as 68.8%. With `O=C1C[C@H]2[C@H](CCN2C(=O)c2cc[nH]n2)N1Cc1cccnc1`, the INHIBITION was 40.8%. The value for `COc1cc(N2CCC3(CC2)CC(N2CCOCC2)C3)ncn1` was 0.112%; that for `COc1ccc(CNc2c(N3CCN(C)CC3)c(=O)c2=O)cc1` was 31.8%.

As to `CN(Cc1ccncc1)C(=O)NC1CCS(=O)(=O)C1` (stereo unspecified), the INHIBITION stood at -4.12%.

On to `CCCNC(=O)c1cccc(CNCc2csc(C(C)(C)C)n2)c1`, for which the INHIBITION worked out at 77.4%. On to `CS(=O)(=O)c1ccc2c(c1)N(C(=O)c1cccc(F)c1)CCC2`, for which the INHIBITION is given as 9.63%.

On to `CNC(=O)NC(=O)CN(Cc1ccc(C#N)cc1)Cc1cccc(F)c1`, for which the INHIBITION stood at -0.85%. For `Cc1nnc(C2Cc3ccccc3CN2Cc2nc(C3CC3)no2)o1` (stereo unspecified), the INHIBITION came to 23.7%. For the compound `Cn1nc(CN2CCCCC2)c2c1CN(Cc1ccoc1)C2`, the INHIBITION is on record as 11.3%. Next, `Clc1ccc(-c2ccc(C3CNCCO3)nc2)cc1` (stereo unspecified): 94.6%.

As to `Cc1nc(CNCc2ccc(N3CCN(C)CC3)nc2)cs1`, the INHIBITION is 29.1%. Next, `CCCc1nc(CN2CCCC2c2cnn(C)c2)cs1` (stereo unspecified): -32%; `CCc1nn(C)c(Cl)c1CN1CCCC2(CC1)CN(C)C(=O)O2` (stereo unspecified): 53.4%; `O=C1NC[C@H]2CN(Cc3ccnc4ccccc34)CCN12`: -12.1%. The value for `CC(C)Cc1noc(CN(C)c2cc(N(C)C)ncn2)n1` was -8.75%.

In the case of `CCC(C)Oc1cc(C(=O)Nc2nnc(C(C)C)[nH]2)ccn1` (stereo unspecified), the INHIBITION is reported as 42.6%. For the compound `O=C(Cc1ccccc1F)NCC1CCN(CCc2ccccc2)C1` (stereo unspecified), the INHIBITION came to 26.7%. The value for `Cc1ccc2c(n1)N(CCN(C)C)CCN(C(=O)c1cccs1)C2` was 74.2%; that for `CCn1nc(C)cc1C(=O)N1C[C@@H](CN(C)C)[C@@H](CO)C1` was 38.7%. `Cc1cc(C)cc(CN2C[C@@H]3OCCN(CC(=O)N(C)C)[C@@H]3C2)c1`: the INHIBITION is listed as 66.6%. Next, `Cc1cc(C2CCCN(Cc3cccnc3)C2)n[nH]1` (stereo unspecified): 59.1%; `COc1cccc(CC(=O)N2Cc3nccn3CC(CN(C)C)C2)c1` (stereo unspecified): 40.8%; `O=C(Cn1cc(-c2ccccc2)ncc1=O)Nc1ncc[nH]1`: 81%. The value for `Cc1cn2c(n1)C(CNCC1=Cc3ccccc3OC1)CCC2` (stereo unspecified) was 88.5%; that for `Cc1cc(NC(=O)CN2CCCC2c2noc(C(C)C)n2)n(C)n1` (stereo unspecified) was 6.81%; that for `O=C(NC1CC1)c1cnc2n1CCCC2` was -40.6%. Turning to `CC(C)c1cc(C(=O)NCCc2nc3c(s2)CCC3)n(C)n1`, the INHIBITION came out at 89.6%. On to `CC(C)Nc1ncnc2c1CCN(C(=O)Cc1cccs1)CC2`, for which the INHIBITION amounted to 21.8%. The value for `Cc1nn(CC(=O)Nc2ccon2)c(C)c1Br` was 40.8%. For `CC(C)Cn1nccc1NC(=O)CN1CCOC(Cn2cccn2)C1` (stereo unspecified), the INHIBITION is 23.4%. Next, `Cc1ccc(OC2(C(=O)NC(C)c3csc(C)n3)CCNCC2)cc1` (stereo unspecified): 41.2%; `COCCCN1Cc2cccc(NC(=O)c3cc(F)ccc3F)c2C1`: 32.9%; `CC(C(=O)Nc1cccc(Cl)c1)N1CCN(Cc2ncc[nH]2)CC1` (stereo unspecified): 4.52%. The value for `CCOCCNC(=O)c1cc(COc2cncc(Cl)c2)on1` was 29%; that for `C[C@@H]1CN(S(=O)(=O)N2CCOCC2)C[C@@]1(O)C1CC1` was 38.75%; that for `O=C(c1ccc(N2CCOCC2)nc1)N1CCCC(n2cccn2)C1` (stereo unspecified) was 31.3%.

Consider `c1ccc(OCc2nnc3n2CCN(CC2CC2)C3)nc1`, for which the INHIBITION was 39.3%. Next, `Cc1nc(C)n(CC2CCCCN2CCOc2ccc(C#N)cc2)n1` (stereo unspecified): 42%; `CN1C(=O)CC(c2cnn(C)c2)C12CCN(C(=O)c1ccnnc1)CC2` (stereo unspecified): 57.9%. The value for `Cc1ccc(N2CCO[C@H]3CN(Cc4ccccn4)C[C@H]32)nn1` was 50.9%; that for `Cc1ccc(CN(CCCN2CCOCC2)Cc2cnc(C)n2C)o1` was -11.7%; that for `CCCNC(=O)C1CCN(CC(O)c2ccccc2)CC1` (stereo unspecified) was 30%. Next, `Cc1ccoc1C(=O)N1CC[C@H]2[C@@H]1CCC(=O)N2c1cccnc1`: -7.38%.

As for `N#Cc1ccc(NCCCN2C(=O)COc3ccccc32)nc1`, the INHIBITION is 15.3%.

With `Cc1cccc(CN2CCCC(O)(CNCCc3c[nH]cn3)C2=O)c1` (stereo unspecified), the INHIBITION came to 48.1%.
